Bioassay records: PubChem BioAssay, several laboratories
Sampled rows, rich in hits. Any-hit rate of the full collection: about 1%.
Fh CTSL1 inh: counter-screen for PFM18AAP inhibitors: inhibitors of F. hepatica cathepsin L1; inhibition, % at 5.96 µM; recombinant F. hepatica cathepsin L1, Z-Leu-Arg-MCA fluorescence; 300,000 compounds, 0.49% hits;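 active = inhibition above the mean of all tested compounds plus 3 SD, set per screening campaign, cut at about 17% in these data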;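 also: 0% = plate median of test compound wells and 100% = 1 µM Z-Phe-Ala-diazomethylketone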
iPSC survival up: hiPSC single-cell survival enhancement; 360,000 compounds, 0.044% hits; survival enhancement, % at 20 µM; AID 602274; ATPlite luminescence; 100% = ROCK inhibitor wells, 0% = DMSO; in the data active = survival enhancement above about 18%;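 also: cells exposed to compounds for 16 hours before the ATP read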
CR mimetic SO: yeast age-related superoxide inhibition as caloric restriction mimetic; 330,000 compounds, 0.18% hits; AID 2690; superoxide response (% of plate mean), % at 10 µM; S. cerevisiae aged cells, superoxide DHE fluorescence; stronger effect = lower value;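 active = superoxide response under a set limit, about three screen SD below normal, cut at about 65% in these data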;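 also: yeast aged for seven days with compound at 30 °C before DHE staining; 100% = average MFI of all compound-treated wells on the plate with controls excluded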
V-ATPase pHluor: regulators of yeast V-ATPase proton transport. S. cerevisiae, pHLuorin cytosolic pH fluorescence. response, % at 10 µM. 350,000 compounds, 0.37% hits. AID 504577; in the data active = response mostly above about 7.3%, no sharp cut-off; inactive = mostly below about 5.4%; also: actives read high
Active calls of the source: *; · = not tested or not shown.

SMILES | Fh CTSL1 inh | iPSC survival up | CR mimetic SO | V-ATPase pHluor
COc1ccc(/C=C(/NC(=O)c2ccc(C)cc2)C(=O)NCc2ccncc2)cc1 | 20.8* | -0.3 | 106.0 | -1.5
Cc1ccc(CNC(=O)CO/N=C/c2ccc(C(C)(C)C)cc2)cc1 | -1.7 | 2.4 | 110.2 | -1.9
Cc1ccc(CNC(=O)CN(C(=O)C2(C)CC(=O)N=C3C=CC=CN32)c2ccc(F)cc2)cc1 (stereo not given) | 2.5 | 0.1 | 96.6 | 1.7
CCC1(C(=O)OC)NC(c2ccco2)C2C(=O)N(c3ccccc3)C(=O)C21 (stereo not given) | -1.2 | 2.5 | 139.8 | 14.8*
Cn1c2ccccc2c(=O)n2c(=O)c3ccccc3cc12 | 107.4* | · | 109.8 | ·
COc1ccc(C)cc1NC(=S)N1CC(C)OC(C)C1 (stereo not given) | -1.6 | -0.5 | 102.4 | 14.8*
O=C(c1ccc(OC2CCN(Cc3ccccc3OC(F)F)CC2)cc1)N1CCCC1 | 4.5 | 0.3 | 109.9 | 2.4
COc1cccc(CCC2C(=O)CCCC2=O)c1 | · | 0.6 | · | 4.5
CC(C)C[C@H](NC(=O)OC(C)(C)C)c1nnc(SCc2ccccc2)o1 | 22.6* | 0.1 | 82.5 | 2.3
Cc1ccsc1C=Nc1ccc(O)cc1 | 102.3* | 1.0 | 74.9 | 0.5
C=CCN(CC=C)CC(O)CN(c1cc([N+](=O)[O-])ccc1OC)S(=O)(=O)c1ccccc1 (stereo not given) | 10.2 | 0.3 | 95.6 | 0.3
CCc1c(C)nc2ncnn2c1NC1CCCc2ccccc21 (stereo not given) | 2.8 | -0.2 | 111.5 | 13.3*
Oc1oc(-c2ccccc2Br)nc1C=Nc1ccc(Br)cn1 | 62.6* | 6.2 | 107.7 | -0.3
COc1ccc(CCNC(=O)c2cnc3n(c2=O)CCS3)cc1OC | 40.8* | -1.1 | 93.1 | -2.9
CN(CC(=O)O)c1ccc(C(F)(F)F)cc1[N+](=O)[O-] | · | 3.9 | · | 2.1
CC(C)(C)N1C(=O)Cc2c1nc(N)c1c(N)nc(N3CCCCC3CO)c(C#N)c21 (stereo not given) | 105.3* | -2.2 | 94.3 | 1.5
O=C(COC(=O)CN=C1NS(=O)(=O)c2ccccc21)Nc1ccccc1OC(F)F | -1.3 | 0.3 | 86.3 | 14.7*
CCOC(=O)N1CCN(C(=O)C[C@@H]2C[C@@]3(C(=O)OCC)CCCC=C3N(Cc3ccc(Cl)cc3Cl)C2=O)CC1 | · | -0.8 | · | ·
O=C(/C=C/c1ccc([N+](=O)[O-])cc1)NCc1ccccn1 | 4.8 | 0.5 | 98.8 | 1.3
CCOc1ncccc1C(=O)Nc1cc(S(=O)(=O)N2CCOCC2)ccc1OCC(F)(F)F | · | 2.8 | 85.2 | 1.0
CN1CCN(C2=C(Cl)C(=O)N(c3ccc(Cl)c(Cl)c3)C2=O)CC1 | 40.2* | -0.7 | 94.3 | -0.2
CC1=C(C(=O)OC(C)C)C(c2cn(-c3ccccc3)nc2-c2cccs2)NC(=O)N1 (stereo not given) | -3.6 | -3.6 | 109.0 | 15.7*
CN(C)C(=O)N1CCC(C(=O)N2CCCC(C(=O)c3ccc(C(C)(C)C)cc3)C2)CC1 (stereo not given) | 3.5 | -2.2 | 63.2* | -6.5
COc1ccc(OC)c(NC(=O)c2ccc(Cl)cc2)c1 | 48.8* | 1.1 | 91.2 | -0.1
O=C(NCCc1ccc(Cl)cc1)c1cnc2n(c1=O)CCS2 | -4.3 | 1.5 | 103.2 | 0.1
SMILES | Fh CTSL1 inh | iPSC survival up | CR mimetic SO | V-ATPase pHluor
Cc1c(C(=O)Nc2cccnc2Cl)oc2ccccc12 | -2.0 | -0.4 | 102.8 | -1.0
COc1ccc(CCNC(=O)c2ccccc2C(=O)NCCc2ccc(OC)c(OC)c2)cc1OC | -3.3 | 0.3 | 99.1 | 5.7
N/C(=N\OS(=O)(=O)c1ccc(Br)cc1)c1ccncc1 | 29.0* | -0.3 | 101.0 | -1.1
CN(CC(=O)Nc1ccc(S(=O)(=O)N2CCCC2)cc1)Cc1c(F)cccc1Cl | -5.4 | 1.5 | 101.7 | 4.6
O=C(CNc1ccc(Br)cc1)Nc1ccc(S(=O)(=O)N2CCCCC2)cc1 | · | -0.9 | · | ·
CCN1CCc2c(C#N)c(N3CCCCC3)nc(N3CCOCC3)c2C1 | 17.6* | -2.6 | 109.6 | -1.6
CNC(CC(=O)c1ccc([N+](=O)[O-])cc1)C(Cl)(Cl)Cl (stereo not given) | -2.8 | -1.5 | 107.6 | 68.6*
O=c1c(=Nc2ccccc2O)c(=O)c2ccccc12 | 33.1* | -1.2 | 94.1 | -4.4
CC1=CC(=O)[C@H]2C(C)(C)CCC[C@]2(C)[C@@]1(O)CO | 49.3* | 1.7 | 81.0 | -0.7
CCOC(=O)N1CCC(Nc2c(OCC)c(=O)c2=O)CC1 | 36.0* | 0.6 | 95.9 | -2.8
Cc1ccc(Cl)cc1NC1=C/C(=N\S(=O)(=O)c2cccs2)c2ccccc2C1=O | 59.5* | 4.8 | 117.8 | 3.7
CC(=O)N(Cc1nc2sc(C)c(C)c2c(=O)[nH]1)C1CCCC1 | 26.6* | -0.6 | 110.3 | -0.1
CC(C)Oc1cccc(C(=O)C2CCCN(C(=O)c3ccc4c(c3)OCO4)C2)c1 (stereo not given) | -2.1 | -0.5 | 101.6 | 1.1
COc1ccc(CN=Cc2c(O)[nH]c3ccccc23)cc1 | 21.0* | -1.4 | 110.2 | -3.4
CN(Cc1cc([N+](=O)[O-])c2cccnc2c1O)C1CCCCC1 | -8.2 | · | 124.5 | ·
COc1ccc(OCc2nc3c4c(ncn3n2)-c2ccccc2CC42CCCC2)cc1 | 3.5 | 3.3 | 117.5 | 2.9
CC(C)(C)c1cc(C(=O)N2CCc3ccccc3C2)ccn1 | -2.6 | -0.8 | 94.5 | -2.7
Cc1ccc(C(=O)NNC(=O)Cc2nc3nc(C)cc(C)n3n2)cc1 | 4.4 | -0.5 | 86.0 | 2.0
Cc1ccc(CNc2ccc(N3CCOCC3)cc2)cc1 | -3.1 | 0.1 | 93.9 | 11.3*
COCCNC(=O)CN1C(=O)COc2ccc(Cl)cc21 | 17.6* | 0.2 | 103.7 | 2.1
Cc1ccc(F)cc1C(=O)N1CCCCC1c1cc(C(=O)Nc2ccc(F)c(Cl)c2)no1 (stereo not given) | · | 2.8 | · | ·
CC1CCN(CCNC(=O)C2CCCN(S(=O)(=O)c3cccc4nonc34)C2)CC1 (stereo not given) | 24.1* | -2.8 | 106.0 | -1.1
CC(=O)n1cc(/C=N/NC(N)=S)c2ccccc21 | 94.7* | -0.9 | 87.8 | 0.7
O=C(Nc1ccccc1)C1=C(O)CC(c2ccoc2)CC1=Nc1ccccc1 (stereo not given) | 22.4* | -2.2 | 115.4 | -6.4
O=C(NCCN1CCOCC1)c1ccncc1 | 2.4 | 4.8 | 113.0 | -0.5
SMILES | Fh CTSL1 inh | iPSC survival up | CR mimetic SO | V-ATPase pHluor
O=C(Nc1ccc(N2CCOCC2)cc1)c1cccc(S(=O)(=O)N2CCCC2)c1 | 0.4 | 23.6* | 102.3 | -0.6
CC(C)(C)NC(=O)Cn1nnc(-c2ccccc2NC(=O)c2cnccn2)n1 | 7.0 | 21.8* | 98.2 | -3.9
COC(=O)N/N=C/c1c[nH]c2ccccc12 | -3.4 | 2.8 | 100.2 | 1.5
Cc1ccc(NC(=O)COC(=O)c2ccc(=O)n(Cc3ccccc3)n2)cc1F | 13.0 | -0.1 | 105.8 | -2.2
CC(C)(C)c1cc(C(=O)N2CCc3ccccc32)ccn1 | -1.9 | 0.5 | 95.5 | 16.9*
CC(C)=CCC[C@](C)(O[C@@H]1O[C@H](CO[C@@H]2OC[C@H](O[C@@H]3OC[C@@H](O)[C@H](O)[C@H]3O)[C@H](O)[C@H]2O)[C@@H](O)[C@H](O)[C@H]1O)C1CC[C@]2(C)C1[C@H](O)CC1[C@@]3(C)CC[C@H](O)C(C)(C)C3[C@@H](O)C[C@]12C (stereo not given in full) | · | -1.7 | 89.4 | -0.7
COCCCN1C(=O)C(CC(=O)NCCCCc2ccccc2)CC(C(=O)N2CCOCC2)=C1C (stereo not given) | · | 9.5 | · | 3.0
NC(=S)N/N=C/c1c[nH]c2ccccc12 | 101.6* | -0.8 | 87.5 | 0.2
CC(C)CC(NC(=O)CCl)c1ccccc1 (stereo not given) | 15.3 | -1.0 | 88.9 | -0.5
C=CCN=C(NC#N)SC | 2.5 | -0.7 | 42.7* | -5.5
